# Results reported in PubChem BioAssay (Tox21).
# Inconclusive results are not listed. A call without a number means that no potency is given here. Calls of active or inactive are those of the source. Calls come from the whole dose curve; as a rule, active = well fitted cell-killing curve with a large enough effect in the repeat runs; inconclusive = weak or mixed curves, or effect the other way; inactive = flat fitted curve, though single readings scatter.
# Assay: cAMP Responsive Elements (CRE) small molecule antagonists, cell-based qHTS assay: qHTS cell viability counter screen (AID 2060913); note: nearly all actives have a fitted effect of over 40% in size
# Details: CRE-bla HEK293T viability, CellTiter-Glo luminescence, 5 h; series mostly up to 92.4 µM
# Description: U.S. Tox21 Program National Center for Advancing Translational Sciences [NCATS] Division of Preclinical Innovation [DPI] U.S. Environmental Protection Agency [EPA] National Institutes of Environmental Health Sciences [NIEHS] National Toxicology Program [NTP] U.S. Food and Drug Administration [FDA] Tox21 Assay Overview: CREB (cyclic-AMP Responsive Element Binding Protein) is a cellular transcription factor. It binds to certain DNA sequences called cAMP Responsive Elements (CRE) and regulates the transcription of the genes. […] This cell line can be used to find agonists/antagonists of the cyclic AMP signaling pathway. The activation of the report gene under culture conditions can be detected by fluorescence intensity. This cell line has been used to screen the Tox21 10K compound library to identify agonists that induce oxidative stress. The cytotoxicity of the Tox21 compound library against the CRE-bla cell line was tested in parallel by measuring the cell viability using CellTiter-Glo assay (Promega, Madison, WI) in the same wells.
# Tox21 Assay Protocol Summary: CRE-bla Hek 293T cells were suspended in assay medium (DMEM containing 10% dialyzed FBS, 0.1 mM NEAA, 1 mM sodium pyruvate and 25 mM HEPES) and dispensed at 2,000 cells/4 uL /well into 1536-well black wall/clear bottom plates using a Multidrop Combi (ThermoFisher Scientific, Waltham, MA) dispenser. After the assay plates were incubated at 37 C/5% CO2 for 18 hrs, 23 nL of compounds dissolved in DMSO, positive controls or DMSO only was transferred to the assay plate by a pintool workstation (Kalypsys, San Diego, CA), followed by addition of 1 uL of 1.25uM NKH477 (0.25 uM as final concentration) in assay medium using a Flying Reagent Dispenser (Aurora Discovery, San Diego, CA). The plates were incubated at 37 C and 5% CO2 for 3 hrs. Then 1 uL of LiveBLAzer B/G FRET substrate (Invitrogen, Carlsbad, CA) was added to each well using Bioraptr Flying Reagent Dispenser (FRD, Aurora Discovery, San Diego, CA). The plates were incubated at room temperature for 2 h, then fluorescence intensities were measured using an Envision plate reader (PerkinElmer, Shelton, CT) at Excitation 405nm, Emission 460nm and 530nm. The % activity was determined from the ratio of 460nm/530nm. For cell viability readout that measures cytotoxicity, 4 uL /well of CellTiter-Glo reagent was added into the assay plates using Bioraptr FRD. After 30 min incubation at room temperature, the luminescence intensity in the assay plates was measured using a ViewLux (PerkinElmer, Shelton, CT) plate reader.
# Potency is the fitted concentration of half-maximal effect.
SMILES,Potency,"viability change, negative = cytotoxic"
Cc1oc(-c2ccccc2)nc1CCOc1cccc2c1ccn2CCC(=O)O,inactive,
Cc1ccnc(N)c1,inactive,
COCCOCC(OC)OC,inactive,
COc1cc(C(C)C)ccc1C,,0.655% [at 18.9 µM] (inactive)
CNCC(O)c1ccc(O)c(O)c1 (stereo not given),inactive,
CC=O,63.9 µM (active),
CN(C/C=C/c1ccccc1)Cc1cccc2ccccc12,29.8 µM (active),
CCCCCCC/C=C/C=O,inactive,
CC(C)OCC1CO1 (stereo not given),inactive,
C=C(C)C(=O)OCCO,inactive,
CC1=C(C/C=C(\C)CCC[C@H](C)CCC[C@H](C)CCCC(C)C)C(=O)c2ccccc2C1=O,inactive,
O=C1CC[C@@H](C(=O)O)N1,inactive,
CSCC[C@H](NC(=O)[C@H](Cc1c[nH]c2ccccc12)NC(=O)CCNC(=O)OC(C)(C)C)C(=O)N[C@@H](CC(=O)O)C(=O)N[C@@H](Cc1ccccc1)C(N)=O,inactive,
O=C(O)CCCC[C@@H]1SC[C@@H]2NC(=O)N[C@@H]21,inactive,
C=CC(=O)OCCCCCCCCCC,inactive,
c1cc(CCCc2ccncc2)ccn1,inactive,
CC(C)(C)c1cc(CCC(=O)OCC(COC(=O)CCc2cc(C(C)(C)C)c(O)c(C(C)(C)C)c2)(COC(=O)CCc2cc(C(C)(C)C)c(O)c(C(C)(C)C)c2)COC(=O)CCc2cc(C(C)(C)C)c(O)c(C(C)(C)C)c2)cc(C(C)(C)C)c1O,inactive,
O=C(Nc1ccc(Cl)c(Cl)c1)C1CC1,inactive,
CN1CCN(C2=Nc3ccccc3Oc3ccc(Cl)cc32)CC1,inactive,
C=CC(=O)OCC(CO)(COC(=O)C=C)COC(=O)C=C,28.5 µM (active),

SMILES,Potency,"viability change, negative = cytotoxic"
Oc1ccc2c(c1)OC[C@@H](N1CCC(O)(c3ccc(F)cc3)CC1)[C@H]2O,inactive,
NC(=O)c1cccnc1,inactive,
Cc1ccccc1Cl,inactive,
COC(=O)C1CC(=O)C(C(=O)OC)CC1=O (stereo not given),,18.8% [at 8.39 µM] (inactive)
CC[N+](CC)(CC)CCOc1ccc(/C=C/c2ccccc2)cc1,inactive,
CCN(CC)CC,inactive,
O=C1CCCN1CCO,inactive,
CCCCCCCC/C=C\CCCCCCCC(=O)O,inactive,
OC1OC[C@@H](O)[C@H](O)[C@H]1O (stereo not given in full),inactive,
CC(C)CCCCCCc1ccc(OCCOCCO)cc1,inactive,
CC(C)Oc1ccc2c(=O)c(-c3ccccc3)coc2c1,inactive,
NCc1ccco1,inactive,
COC(=O)c1cc(C(=O)OC)cc(S(=O)(=O)O)c1,inactive,
CCc1cc(C(N)=S)ccn1,inactive,
CCCCC(CC)CNC(=O)CC(C)OC(=O)CCC(=O)O (stereo not given),inactive,
COC(=O)c1cccc(C(=O)OC)c1,inactive,
COc1ccc(OC(=O)N(CC(=O)O)Cc2ccc(OCCc3nc(-c4ccccc4)oc3C)cc2)cc1,inactive,
COC(=O)c1ccc(C(=O)O)cc1,inactive,
C[C@]12CC[C@@H]3c4ccc(O)cc4C[C@@H](CCCCCCCCCS(=O)CCCC(F)(F)C(F)(F)F)[C@H]3[C@@H]1CC[C@@H]2O (stereo not given in full),inactive,
COc1ccccc1N1CCN(CCCCNC(=O)c2ccc(-c3ccc(C(C)=O)cc3)cc2)CC1,inactive,
